Screening data from PubChem.
Tb PFK inh – T. brucei PFK enzyme inhibition. T. brucei PFK, ADP-Glo luminescence. Potency, µM (highest dose often 57.5 µM), without a hit: top-dose activity, negative = inhibition, actives largely listed as inhibitors. 0.17% of 330,000 active. O15648. AID 485367;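 note: 0% = uninhibited 1x PFK enzyme wells and -100% = no-enzyme wells; nearly all actives have a fitted effect of over 60% in size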
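Activity is normalized to no-enzyme wells (full inhibition) and 1.25 nM enzyme wells (no inhibition). Reaction: 0.5 mM F6P, 0.1 mM ATP, 45 min RT, ADP-Glo luminescence; concentration-response curves fitted and classed by quality.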
TDP1 inh – TDP1 (human) enzyme inhibition | Q9NUW8 | recombinant TDP1, AlphaScreen DNA substrate cleavage | Potency, µM (highest dose often 130 µM), without a hit: at the top dose activity change, negative = inhibition, most hits filed as inhibitors | 0.28% of 350,000 active; note: % is set by controls: 0 for no effect and ±100 for the full control effect; nearly all actives have a fitted effect of over 40% in size
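AlphaScreen read-out: signal falls as enzyme removes the 3' tyrosine-FITC from a 5'-biotinylated DNA oligo (15 nM, 5 min, RT). Enzyme was E. coli-made recombinant Tdp1 at 1 nM, exposed to compound for 15 min beforehand; beads 10 ug/ml, 10 min.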
PLK1 PBD inh – blocks phosphopeptide binding to human PLK1 polo-box domain | Plk1 PBD binding of FITC phosphopeptide, fluorescence polarization | P53350 | 2.8% of 360,000 active | Potency, µM, inactives show max response, negative = inhibition, most hits filed as inhibitors | AID 720504; note: series mostly up to about 57 µM; % is set by controls: 0 for no effect and ±100 for the full control effect; nearly all actives have a fitted effect of over 65% in size
Pin1 inh – human Pin1 inhibition; Pin1 FP peptide displacement, HiFluor488, 10 min; AID 504891; Q13526; Potency, µM (top dose mostly 115 µM), for inactives: top-dose activity, negative = inhibition, actives largely listed as inhibitors; 0.009% of 390,000 active; active = well fitted inhibition curve with a large enough effect in the polarisation, with a control signal flat, not every such curve was filed as active; inconclusive = small, poorly fitted or top-dose-only effect, or effect the other way, or a change in a side signal; inactive = no such curve, though single readings can be large or run the other way; the % refers to the polarisation; note: % is set by controls: 0 for no effect and ±100 for the full control effect
VDR inh – vitamin D3 receptor (human) inhibition; P11473; 0.93% of 400,000 active; VDR-SRC2-3 peptide fluorescence polarization, 2 h; AID 504847; Potency, µM, for inactives: max response, negative = inhibition, most hits filed as inhibitors; note: % is set by controls: 0 for no effect and ±100 for the full control effect
Target sequence (P11473 whole entry, looked up): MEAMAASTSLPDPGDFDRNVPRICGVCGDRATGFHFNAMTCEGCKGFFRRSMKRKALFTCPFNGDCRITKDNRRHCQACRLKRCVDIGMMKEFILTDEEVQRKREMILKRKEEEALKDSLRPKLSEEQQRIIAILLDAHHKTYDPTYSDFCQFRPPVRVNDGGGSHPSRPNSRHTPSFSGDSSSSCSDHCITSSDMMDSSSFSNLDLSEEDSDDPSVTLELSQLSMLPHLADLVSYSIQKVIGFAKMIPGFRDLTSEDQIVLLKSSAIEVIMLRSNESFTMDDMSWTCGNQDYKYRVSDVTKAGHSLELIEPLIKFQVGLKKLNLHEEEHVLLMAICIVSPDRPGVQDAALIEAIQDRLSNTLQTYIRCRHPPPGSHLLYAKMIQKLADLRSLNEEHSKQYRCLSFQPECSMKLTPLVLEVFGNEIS
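VDR–SRC2-3 interaction, FP format. Cmpds 23 nl via pintool, brief spin, 2 h ambient incubation.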
ASM inhibitor – blocks human secretory acid sphingomyelinase; placental ASM, HMU-PC fluorogenic substrate, 60 min; 0.006% of 340,000 active; Potency, µM (top dose mostly 57.5 µM), for inactives: at the top dose activity change, negative = inhibition, hits mostly inhibitors; AID 504937; P17405
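HMU-PC0 cleavage (9 uM final) by human placental ASM, 60 min at 37 °C following 10 min compound exposure at RT; stopped at pH 10, fluorescence Ex 386/Em 447 nm.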
The depositor's hits bear a star; ? = inconclusive; . = not tested or not shown; [ ] = remark or other dose. In the library only some 3.1% were active in any assay of this set; here they are far more common. Unless noted, calls come from the whole dose curve; as a rule, active = well fitted curve in the direction sought with a large enough effect; inconclusive = small, poorly fitted or top-dose-only effect, or another doubt; inactive = no such curve, though single readings can be large; an effect the other way counts as inactive or inconclusive. Potency is the fitted concentration of half-maximal effect.

SMILES	Tb PFK inh	TDP1 inh	PLK1 PBD inh	Pin1 inh	VDR inh	ASM inhibitor
COC(=O)Nc1ccc(S(=O)(=O)N2CCC(C(=O)N3CCC(C)CC3)CC2)cc1	10%	-2%	9.5µM*	-16%	?	-1%
O=C(Nc1ccc(NC(=O)C2CC2)cn1)c1ccccc1Cl	4%	3%	24µM*	-9%	16%	1%
C/C(=N\NC(=S)Nc1ccccc1C)c1ccc(O)cc1	3%	3%	11µM*	1%	?	-1%
CC(C)CCC[C@@H](C)[C@H]1CC[C@H]2[C@@H]3CC[C@@H]4C[C@H](O)CC[C@]4(C)[C@H]3CC[C@]12C	.	.	.	.	-11%	.
O=c1c2c3c(sc2nc2n1CCCCC2)CCCCC3	-2%	-6%	.	.	.	.
Cc1cc(O)c(C(C)(C)C)cc1Sc1cc(C(C)(C)C)c(O)cc1C	.	18%	.	.	.	.
COCCNc1ncnc2ccc(-c3ccc(N(C)C)cc3)cc12	.	.	.	.	40µM*	.
COc1cccc([C@@H]2Oc3ccc(OC)cc3C[C@H]2OC(=O)NS(=O)(=O)c2ccc(F)cc2)c1	.	4%	.	.	-11%	.
CCCNC(=O)c1ccc(N2CCC3(CC2)CC(c2ccccc2)=NO3)c(NC(=O)c2cccc(OC)c2)c1	0%	.	27µM*	40%	-25%	-10%
CCn1cc(C(=O)O)c(=O)c2cc(F)c(N3CCN(C(=S)NC(=O)c4ccc(OC)cc4)CC3)cc21	-3%	79µM*	4%	-1%	-14%	5%
CCOC(=O)c1c(N2C(=O)C=CC2=O)sc(C)c1C	?	5%	5.3µM*	11%	-95%	0%
FC(F)(F)c1nnc(-c2ccccc2)nc1Sc1ccc(Cl)cc1	-2%	0%	-30%	-5%	71µM*	-7%
COc1ccc(-n2ncc3c2CC(C)(C)CC3NC(=O)CCN2CCCC2=O)cc1 (stereo unspecified)	-17%	1%	-15%	-6%	-4%	-2%
COc1cc(C(=S)N2CCCC2)cc(OC)c1OS(=O)(=O)c1ccc(NC(C)=O)cc1	-10%	2%	12µM*	3%	?	4%
Cc1ccc(OCCCCn2c(CCNC(=O)C3CCCCC3)nc3ccccc32)cc1	.	1%	.	-1%	-14%	.
CCN(c1ccc(F)cc1)S(=O)(=O)c1ccc2[nH]cc(C(=O)NCCCN3CCOCC3)c(=O)c2c1	-1%	-3%	3%	-3%	-6%	1%
CN1C2CCC1/C(=C\c1ccc(F)cc1)C(=O)/C2=C/c1ccc(F)cc1	-8%	0%	-15%	0%	?	0%
CC(C)=CCC/C(C)=C/CO/N=C1/[C@H]2O[C@@H]2[C@@H](O)[C@H]2[C@H]1CCn1c(=O)n(-c3ccccc3)c(=O)n12	.	8%[21 µM]	.	.	.	.
Cc1cccc(OCC(O)CN2C(C)(C)CC(O)CC2(C)C)c1 (stereo unspecified)	.	5%	9.5µM*	0%	-8%	7%
Cc1cc(OC(C)C(=O)NCc2cccnc2)c2c(C)cc(=O)oc2c1 (stereo unspecified)	2%	6%	27µM*	1%	-16%	8%
CS(=O)(=O)Nc1cccc(-c2ccc3ncnc(N4CCOCC4)c3c2)c1	.	.	.	.	45µM*	.
COc1cc(NC(=O)CSc2nc3nc(C)c(Cc4ccccc4)c(C)n3n2)cc(OC)c1OC	.	10%	.	0%	11%	.
COc1cc(C(=O)Nc2ccc(-c3cc(C(F)(F)F)nn3-c3ccccc3)cc2)cc(OC)c1OC	.	6%	.	8%	-12%	.
O=C(Cc1cccs1)Nc1ccc(-c2nc3ccccc3[nH]2)cc1	-15%	-8%	30µM*	12%	-1%	-1%
Cc1cc(C)c(C(=O)/C=C/c2ccco2)c(=O)[nH]1	0%	16µM*	-29%	-14%	-14%	-3%
O=[N+]([O-])c1ccc(O)c2cccnc12	-1%	8%	-2%	?	6%	-5%
COC(=O)c1ccc(-n2c(C)cc(C(=O)COC(=O)C3=COCCO3)c2C)cc1	-1%	4%	3%	5%	14%	-3%
Cc1cc(Cl)ccc1N=Cc1c(O)n(C)c(=O)n(C)c1=O	4%	2%	.	.	.	.
